# In PubChem BioAssay:
# Calls of active or inactive are those of the source.
# What was measured:
# [1] = binders of probe aFSTL3 on microarray, primary screen, stem cell growth factor project, biochemical, small-molecule microarray, fluorescence 635/667 (AID 1064); conditions: higher = more signal;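 note: measures binding of the biotinylated anti-FSTL3 antibody to printed compounds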
# [2] = binders from COS7 lysate, DM2A8 probe, primary screen, torsin A project, cell lysate, small-molecule microarray, fluorescence 635/667 (AID 1065); conditions: higher = more signal, COS7 lysate expressing mutant human TOR1A
# [3] = binders of probe aFGF2 on microarray, primary screen, stem cell growth factor project, biochemical, small-molecule microarray, fluorescence 635/667 (AID 1067); conditions: higher = more signal;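 note: measures binding of biotinylated aFGF2 protein to printed compounds on slides; z-score merges feature fluorescence and signal-to-noise across triplicate slides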
# [4] = binders of probe aFGF10 on microarray, primary screen, stem cell growth factor project, biochemical, small-molecule microarray, fluorescence 635/667 (AID 1071); conditions: higher = more signal;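 note: score merges 667 nm spot intensity and signal to noise from triplicate slides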
# [5] = target: Neurogenic locus notch homolog protein 2 (Homo sapiens) (UniProt Q04721); assay: Notch2 binders on small-molecule microarrays, primary screen, biochemical, small-molecule microarray, 635 nm fluorescence, stem cell growth factors (AID 1073); conditions: Notch2 binding, higher = more signal
# Neurogenic locus notch homolog protein 2 (Homo sapiens), sequence (Q04721 whole entry, looked up, canonical isoform): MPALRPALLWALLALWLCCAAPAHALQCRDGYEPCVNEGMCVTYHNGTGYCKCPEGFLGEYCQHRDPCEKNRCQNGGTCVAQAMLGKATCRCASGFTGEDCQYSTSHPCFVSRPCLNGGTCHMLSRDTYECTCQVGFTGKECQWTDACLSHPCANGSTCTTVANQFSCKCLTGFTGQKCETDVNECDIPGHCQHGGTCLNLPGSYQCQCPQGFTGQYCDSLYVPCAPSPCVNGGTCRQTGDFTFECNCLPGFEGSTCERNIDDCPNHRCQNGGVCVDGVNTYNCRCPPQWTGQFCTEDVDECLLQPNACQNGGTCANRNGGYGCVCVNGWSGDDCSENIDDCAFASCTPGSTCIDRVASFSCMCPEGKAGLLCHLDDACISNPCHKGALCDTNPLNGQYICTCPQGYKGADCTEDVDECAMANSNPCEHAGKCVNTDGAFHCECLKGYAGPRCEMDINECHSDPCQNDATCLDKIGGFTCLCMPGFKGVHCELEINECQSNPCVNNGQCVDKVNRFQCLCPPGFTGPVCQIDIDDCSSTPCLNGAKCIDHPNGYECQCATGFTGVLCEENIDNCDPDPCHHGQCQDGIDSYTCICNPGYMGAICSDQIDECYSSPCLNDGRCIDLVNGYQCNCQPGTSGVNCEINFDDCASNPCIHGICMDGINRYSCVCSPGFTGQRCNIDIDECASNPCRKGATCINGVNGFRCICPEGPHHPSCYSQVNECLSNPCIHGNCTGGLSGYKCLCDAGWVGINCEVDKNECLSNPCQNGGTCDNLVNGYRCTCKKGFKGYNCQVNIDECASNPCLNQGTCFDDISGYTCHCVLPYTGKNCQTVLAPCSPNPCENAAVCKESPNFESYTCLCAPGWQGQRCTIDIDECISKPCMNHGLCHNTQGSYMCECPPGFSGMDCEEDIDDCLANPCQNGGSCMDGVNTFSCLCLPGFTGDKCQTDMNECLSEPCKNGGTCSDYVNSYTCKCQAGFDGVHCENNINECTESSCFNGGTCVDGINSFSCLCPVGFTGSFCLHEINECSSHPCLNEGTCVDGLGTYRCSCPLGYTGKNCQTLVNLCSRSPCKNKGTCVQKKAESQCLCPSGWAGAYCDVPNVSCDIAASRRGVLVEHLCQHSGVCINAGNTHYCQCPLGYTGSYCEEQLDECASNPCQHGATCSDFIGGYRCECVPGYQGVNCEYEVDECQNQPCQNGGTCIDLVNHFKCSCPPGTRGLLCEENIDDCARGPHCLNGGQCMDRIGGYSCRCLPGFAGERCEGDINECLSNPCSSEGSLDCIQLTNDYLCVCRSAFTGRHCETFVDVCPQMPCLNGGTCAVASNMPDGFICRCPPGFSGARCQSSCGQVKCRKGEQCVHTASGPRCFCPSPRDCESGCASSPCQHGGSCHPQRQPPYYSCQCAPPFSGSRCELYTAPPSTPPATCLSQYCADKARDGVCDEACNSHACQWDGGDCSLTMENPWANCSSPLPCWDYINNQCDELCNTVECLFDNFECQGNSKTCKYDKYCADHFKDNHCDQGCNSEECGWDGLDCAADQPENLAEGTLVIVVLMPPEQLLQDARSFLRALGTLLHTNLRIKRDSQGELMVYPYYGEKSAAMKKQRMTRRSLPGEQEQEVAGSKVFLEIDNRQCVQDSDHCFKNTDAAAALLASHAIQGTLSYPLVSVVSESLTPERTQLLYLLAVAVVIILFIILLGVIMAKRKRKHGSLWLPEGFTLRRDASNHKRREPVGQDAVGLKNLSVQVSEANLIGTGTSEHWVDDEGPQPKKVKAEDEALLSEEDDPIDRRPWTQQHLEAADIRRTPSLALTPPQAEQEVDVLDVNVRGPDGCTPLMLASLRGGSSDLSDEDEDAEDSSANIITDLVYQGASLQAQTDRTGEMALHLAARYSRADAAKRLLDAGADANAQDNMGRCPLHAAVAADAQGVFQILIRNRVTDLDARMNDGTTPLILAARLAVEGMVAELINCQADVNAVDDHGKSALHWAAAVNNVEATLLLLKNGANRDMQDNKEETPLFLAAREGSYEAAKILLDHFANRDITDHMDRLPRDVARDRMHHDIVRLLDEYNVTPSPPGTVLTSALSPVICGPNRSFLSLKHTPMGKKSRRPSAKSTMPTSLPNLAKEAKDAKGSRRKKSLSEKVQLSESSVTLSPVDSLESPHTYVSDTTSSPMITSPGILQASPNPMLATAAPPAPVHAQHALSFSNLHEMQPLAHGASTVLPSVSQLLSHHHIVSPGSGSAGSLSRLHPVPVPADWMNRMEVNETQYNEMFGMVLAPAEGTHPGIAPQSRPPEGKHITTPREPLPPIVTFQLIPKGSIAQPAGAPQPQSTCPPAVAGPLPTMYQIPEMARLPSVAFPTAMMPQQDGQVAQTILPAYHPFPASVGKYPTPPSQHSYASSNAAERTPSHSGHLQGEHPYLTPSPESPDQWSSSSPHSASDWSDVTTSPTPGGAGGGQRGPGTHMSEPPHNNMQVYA
# [6] = target: Pro-neuregulin-1, membrane-bound isoform (Homo sapiens) (UniProt Q02297); assay: NRG1 binders on small-molecule microarrays, primary screen, psychiatric disease protein project, biochemical, small-molecule microarray, fluorescence 635/667 (AID 1075); conditions: NRG1 binding, 635 nm fluorescence, higher = more signal;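 note: score combines 667 nm spot fluorescence with signal to noise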
# Pro-neuregulin-1, membrane-bound isoform (Homo sapiens), sequence (Q02297 whole entry, looked up, the tested form may be a part, canonical isoform): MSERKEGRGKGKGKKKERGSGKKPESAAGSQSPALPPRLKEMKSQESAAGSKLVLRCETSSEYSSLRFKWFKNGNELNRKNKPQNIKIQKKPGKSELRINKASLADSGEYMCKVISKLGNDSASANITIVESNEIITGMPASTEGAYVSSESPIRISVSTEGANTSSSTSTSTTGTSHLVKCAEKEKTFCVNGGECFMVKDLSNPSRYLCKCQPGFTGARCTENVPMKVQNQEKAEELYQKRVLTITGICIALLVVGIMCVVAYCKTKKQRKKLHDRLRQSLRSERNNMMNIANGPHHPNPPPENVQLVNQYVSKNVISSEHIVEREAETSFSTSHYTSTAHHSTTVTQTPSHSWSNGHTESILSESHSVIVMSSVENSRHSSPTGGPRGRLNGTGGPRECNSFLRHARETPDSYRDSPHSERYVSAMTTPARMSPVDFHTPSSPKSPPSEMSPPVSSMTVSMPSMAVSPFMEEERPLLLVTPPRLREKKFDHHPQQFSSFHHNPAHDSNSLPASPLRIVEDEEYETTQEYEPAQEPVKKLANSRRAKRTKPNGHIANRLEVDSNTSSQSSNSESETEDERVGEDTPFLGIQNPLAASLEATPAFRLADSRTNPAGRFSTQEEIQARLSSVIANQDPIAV
# [7] = system: Neuregulin-1 EGF-like domain; assay: binders of neuregulin-1 EGF-like domain, primary screen, biochemical, small-molecule microarray, 635 nm fluorescence (AID 1081); conditions: small-molecule microarray binding, higher = more signal;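 note: binding of the protein to compounds printed on small-molecule microarray slides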
# [8] = FRG1 promoter luciferase signal modulators, primary screen, FRG1 inhibition for FSHD, cell-based, C2C12 myotubes, firefly/Renilla luciferase, luminescence (AID 1084); conditions: higher = more signal, called active from +8 up or from −8 down
# [9] = binders of probe aFST on microarray, primary screen, stem cell growth factor project, biochemical, small-molecule microarray, fluorescence 635/667 (AID 1086); conditions: higher = more signal;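 note: score merges 667 nm fluorescence with signal-to-noise of each printed compound spot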
# [10] = binders of probe aHhip on microarray, primary screen, stem cell growth factor project, biochemical, small-molecule microarray, fluorescence 635/667 (AID 1087); conditions: higher = more signal;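 note: score merges spot fluorescence at 667nm with spot signal to noise ratio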
# [11] = system: PRMT1 (protein arginine N-methyltransferase 1); assay: PRMT1 binders on small-molecule microarrays, primary screen, biochemical, small-molecule microarray, 635 nm fluorescence (AID 1088); conditions: small-molecule microarray binding, higher = more signal;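 note: binding of Prmt1 protein to compounds spotted on small-molecule microarray slides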
# [12] = yeast growth modulation, basal conditions, primary screen, YJM789 clinical isolate, OD600, 24 h (AID 1089);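 note: growth of clinical yeast isolate S. cerevisiae YJM 789 seeded 1000 cells per well; test concentration not given here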; conditions: S. cerevisiae YJM789 growth, higher = more signal, called active from +8 up or from −8 down
# [13] = fission yeast growth modulation, primary screen, strain 972, OD600, 24 h, no modulator (AID 1090);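 note: basal condition with compound alone and no growth modifier present; test concentration not given here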; conditions: S. pombe 972 growth, higher = more signal, called active from +8 up or from −8 down
# [14] = S. cerevisiae growth modulation with rapamycin, primary screen, strain BY4716, OD600, 96 h (AID 1091); conditions: higher = more signal, called active from +8 up or from −8 down; note: test concentration not given here
# [15] = target: Torsin-1A-interacting protein 2 (Homo sapiens) (UniProt Q8NFQ8); assay: LULL1 binders on small-molecule microarray, primary screen, cell lysate, human LULL1 lysate, 635/667 nm fluorescence (AID 1092); conditions: hLULL1 lysate binding, 635 nm fluorescence, higher = more signal;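 note: probe is lysate of COS7 cells overexpressing human LULL1; score merges per-feature 667 nm fluorescence with signal-to-noise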
# Torsin-1A-interacting protein 2 (Homo sapiens), sequence (Q8NFQ8 whole entry, looked up): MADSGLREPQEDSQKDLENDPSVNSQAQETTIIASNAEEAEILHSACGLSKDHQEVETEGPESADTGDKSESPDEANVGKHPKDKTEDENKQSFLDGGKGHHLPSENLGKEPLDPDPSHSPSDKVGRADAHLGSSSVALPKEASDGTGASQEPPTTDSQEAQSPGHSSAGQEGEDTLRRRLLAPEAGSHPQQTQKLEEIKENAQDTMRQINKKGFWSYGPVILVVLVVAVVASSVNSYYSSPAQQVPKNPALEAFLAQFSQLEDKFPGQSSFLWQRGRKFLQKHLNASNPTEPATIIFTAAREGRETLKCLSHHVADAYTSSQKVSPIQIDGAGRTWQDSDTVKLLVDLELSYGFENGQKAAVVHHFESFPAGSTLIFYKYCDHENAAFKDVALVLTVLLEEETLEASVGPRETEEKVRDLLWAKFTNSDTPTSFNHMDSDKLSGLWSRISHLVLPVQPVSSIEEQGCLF
# [16] = E. coli growth modulation, two-sided OD650, primary screen, E. coli filamentation project, strain DRC41, 24 h (AID 1093); conditions: OD650, 24 h, higher = more signal, called active from +8 up or from −8 down;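 note: MC1000 strain lacking acrAB efflux and sulA so SOS filamentation is blocked; test concentration not given here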
# [17] = small-molecule microarray binders of probe aLefty2, primary screen, biochemical, biotinylated probe, 635/667 nm fluorescence (AID 1094); conditions: higher = more signal;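 note: score merges spot fluorescence near 667 nm with spot signal-to-noise ratio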
# [18] = system: Noggin (protein binding on small-molecule microarray); assay: Noggin binders on small-molecule microarray, primary screen, biochemical, 635/667 nm fluorescence (AID 1095); conditions: 635 nm fluorescence, higher = more signal;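 note: score merges 667 nm feature fluorescence with signal to noise over triplicate slides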
# [19] = target: Neurogenic locus notch homolog protein 3 (Homo sapiens) (UniProt Q9UM47); assay: NOTCH3 binders on small-molecule microarray, primary screen, biochemical, 635/667 nm fluorescence (AID 1096); conditions: NOTCH3 binding, 635 nm fluorescence, higher = more signal
# [20] = small-molecule microarray binders of probe aEGFR, primary screen, biochemical, biotinylated probe, 635/667 nm fluorescence (AID 1097); conditions: higher = more signal;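 note: probe is a biotinylated anti-EGFR antibody binding compounds printed on slides; score combines fluorescence near 667 nm and signal to noise of each spot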
SMILES,composite z-score [1],composite z-score [2],composite z-score [3],composite z-score [4],composite z-score [5],composite z-score [6],composite z-score [7],z-score [8],composite z-score [9],composite z-score [10],composite z-score [11],z-score [12],z-score [13],z-score [14],composite z-score [15],z-score [16],composite z-score [17],composite z-score [18],composite z-score [19],composite z-score [20]
C=C(COC)/C(=C/C[C@@H](OC(=O)c1ccncc1)c1ccccc1OCCO)c1cc(C(=O)OC)ccc1OC,0.232,-0.72,-0.0718,0.263,-0.381,-0.33,0.851,-1.87 (inactive),-0.3,-0.0645,0.768,-0.833 (inactive),-0.778 (inactive),0.351 (inactive),0.703,0.0184 (inactive),-0.106,-0.341,-0.0686,-0.178
COCCOC(=O)N1C(=O)[C@@]2(c3cc(C#CC4=CCCCC4)ccc31)[C@H](c1ccc(O)cc1)N1[C@H](c3ccccc3)[C@H](c3ccccc3)OC(=O)[C@H]1[C@@H]2C(=O)NC[C@H](O)c1ccccc1,-0.217,0.167,0.0059,0.824,1.18,1.3,1.2,0.675 (inactive),0.443,-0.174,1.56,1.44 (inactive),0.236 (inactive),3.15 (inactive),2.51,0.12 (inactive),-0.003,0.782,1.07,0.0397
COC(=O)C1=CC(CCCO)=CC(C)N(Cc2cccc(OC(F)(F)F)c2)C=C1C(=O)OC (stereo not given),-0.385,-0.383,-0.0667,0.157,0.412,2.05,1.21,-0.181 (inactive),0.577,-0.0994,0.897,-0.743 (inactive),-2.12 (inactive),0.219 (inactive),2.65,-1.53 (inactive),-0.0712,-0.296,0.532,-0.02
CN(C)CCCCCCNC(=O)[C@@H]1C[C@@H]2C(=O)N[C@@H](CCCCN)C(=O)N2[C@@H]1c1ccc(O)cc1,3.77,1.82,0.939,1.2,1.65,2.91,1.53,0.918 (inactive),3.81,3.69,1.54,-0.38 (inactive),-3.54 (inactive),-0.958 (inactive),4.67,1.98 (inactive),1.87,2.25,1.02,1.31
O=C1O[C@H](c2ccccc2)[C@H](c2ccccc2)N2[C@H]1[C@@H](C(=O)N1CCCCCCC1)[C@]1(C(=O)Nc3ccc(C#CC4(O)CCCCCC4)cc31)[C@H]2c1ccccc1OCCO,4,2.61,0.935,1.46,1.83,2.5,1.33,-1.5 (inactive),3.82,1.9,1.54,1.56 (inactive),0.462 (inactive),3.41 (inactive),5.1,1.04 (inactive),1.91,2.38,1.03,1.51
CCCC=C(CCC)[C@@H](NS(=O)(=O)c1cccc2cccnc12)c1ccc(-c2ccccc2)cc1,-0.245,0.185,0.103,0.91,1.66,1.08,0.898,2 (inactive),1.41,-0.0417,1.55,-0.221 (inactive),0.114 (inactive),0.638 (inactive),3.61,-0.701 (inactive),0.104,1.07,1.06,0.06
O=C1O[C@H](c2ccccc2)[C@H](c2ccccc2)N2[C@H]1[C@@H](C(=O)O)[C@]1(C(=O)Nc3ccc(C#CC4(O)CCCCCC4)cc31)[C@H]2c1ccc(O)cc1,-0.252,0.128,-0.166,0.439,-0.0475,1.28,0.866,-0.278 (inactive),-0.247,-0.134,0.871,-0.386 (inactive),-1.22 (inactive),-1.76 (inactive),3.14,2.04 (inactive),-0.142,-0.292,0.0139,0.192
CC(C)C(=C=CC[C@@H](O)c1cccc(OCCO)c1)C[C@@H](O)c1ccccn1,-0.437,-0.0934,-0.147,0.815,-0.553,-0.253,0.125,1.35 (inactive),-0.0246,-0.137,0.504,-0.282 (inactive),-0.361 (inactive),-0.419 (inactive),1.26,0.379 (inactive),-0.283,0.38,0.603,-0.161
COC(=O)[C@@]1(Cc2ccccc2CN=[N+]=[N-])N=C(c2ccc(OCCCO)cc2)O[C@H]1c1ccccc1,1.4,-0.0284,0.118,-0.774,-0.0293,0.532,1.2,-2.17 (inactive),0.187,-0.451,1.45,0.682 (inactive),-2.11 (inactive),35.9 (active),1.94,0.77 (inactive),0.547,0.151,0.107,0.0209
COCCOC(=O)N1C(=O)[C@@]2(c3cc(C#CCNC(N)=O)ccc31)[C@H](c1ccc(O)cc1)N1[C@H](c3ccccc3)[C@H](c3ccccc3)OC(=O)[C@H]1[C@@H]2C(N)=O,0.161,-0.412,-0.161,-0.484,-2.04,-0.702,-0.0682,0.0283 (inactive),-0.567,-0.39,-1.22,0.878 (inactive),0.0929 (inactive),0.374 (inactive),-0.841,1.04 (inactive),-0.294,-1.99,-1.15,-0.406
